The values below come from PubChem BioAssay.

Experiment [1] in a line: viability loss in pontine glioma line – cell-based, SU-DIPG-XVII, MIPE5.0, CellTiter-Glo, qHTS, dose response (AID 1347060).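 As to AC50: cells exposed to compound for 48 hours before viability readout.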 The note with it: CellTiter-Glo ATP luminescence.
The nature of experiment [2]: viability loss in pontine glioma line – cell-based, SU-DIPG-XIII, MIPE4.0, CellTiter-Glo, qHTS, dose response (AID 1347061; cut-off not given, nearly all actives have AC50 up to about 37 µM;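 also: cells exposed to compound for 48 hours before readout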). To be noted: CellTiter-Glo ATP luminescence. (ATP-based viability assays read luminescence as a measure of living cells.)
Experiment [3] is described as follows: viability loss in pontine glioma line – cell-based, SU-DIPG-IV, MIPE4.0, CellTiter-Glo, qHTS, dose response (AID 1347063; cut-off not given, nearly all actives have AC50 up to about 30 µM;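 also: compound exposure lasted 48 hours before the viability readout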). The note with it: CellTiter-Glo ATP luminescence.
A short description of experiment [4]: viability loss in pontine glioma line – cell-based, SU-DIPG-XXV, MIPE5.0, CellTiter-Glo, qHTS, dose response (AID 1347065).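 Also: cells exposed to compound for 48 hours before ATP readout.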 To be noted: CellTiter-Glo ATP luminescence.
A short description of experiment [5]: growth inhibition of DIPG cells – cell-based, MIPE4.0 library, CellTiter-Glo luminescence, qHTS (AID 1347066; cut-off not given, nearly all actives have AC50 up to about 30 µM;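 also: cells exposed to compound for 48 hours before readout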). The note with it: SU-DIPG-VI viability, CellTiter-Glo ATP luminescence.
Experiment [6] can be described thus: JHH-DIPG-1 glioma cell viability, MIPE5.0 library, CellTiter-Glo luminescence, qHTS (AID 1347067).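 Also: cells exposed to compound for 48 hours before readout.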 The note with it: JHH-DIPG-1 glioma viability, CellTiter-Glo ATP luminescence.
Experiment [7] is described as follows: viability loss in pontine glioma line – cell-based, SU-DIPG-XIII, MIPE5.0, CellTiter-Glo, qHTS, dose response (AID 1347064; cut-off not given, nearly all actives have AC50 up to about 23 µM;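 as to AC50: cells exposed to compound for 48 hours before the viability read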). The note with it: CellTiter-Glo ATP luminescence.
Experiment [8] can be described thus: compounds altering HSF1 focus formation in cells – imaging, Selleck Cancer Library (AID 1347162; in the data active = plate-normalised HSF1 focus index below about 0.46). The note with it: human cells, HSF1 nuclear foci imaging, at 10 µM; SSMD: measured here: HSF1 foci SSMD mean; cell count: measured here: cell number; plate-normalised HSF1 focus index: stronger effect = lower value.
A short description of experiment [9]: viability loss with induced miR-34 in A549 – imaging, A549 dox-inducible miR-34, nuclei and caspase counts, primary screen (AID 1347080;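 active = compounds whose cell count with miR-34 switched on is under 0.7 times the count with it off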). To be noted: A549 miR-34 inducible, Hoechst nuclei count, 48 h.
The nature of experiment [10]: growth inhibition of DIPG cells – cell-based, MIPE5.0 library, qHTS (AID 1347068; cut-off not given, nearly all actives have IC50 up to about 30 µM). To be noted: SU-DIPG-XXV viability. (In qHTS, concentration-response curves come from the screen itself.)
A short description of experiment [11]: MELAS cybrid and Rieske KO viability enhancers – cell-based, MELAS cybrids, Rieske KO mouse fibroblasts, CellTiter-Glo, primary screen (AID 1508586;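 active = mean z-score across replicates of 1.96 or higher in either the MELAS or the Rieske mutant cell line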;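 also: z relative to plate mean and SD of compound and empty wells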). The note with it: low glucose.
Where [12] appears, read: stronger effect = lower value, cell number ratio, induced over uninduced.
Where [13] appears, read: measured here: relative caspase fold change +Dox/-Dox.
The mark [14] stands for this setting: measured here: total cells with miR-34 induction, stronger effect = lower value.
Setting [15] is: measured here: total cells without miR-34 induction.
The mark [16] stands for this setting: MELAS cybrid survival, CellTiter-Glo 48 h, stronger effect = higher value.
Where [17] appears, read: Rieske KO mouse fibroblast survival, CellTiter-Glo 72 h.

“And” between values parts separate entries of the source, which are not always exact repeats. Identical values can stand only once. Inconclusive results are not listed. The source made the active and inactive calls. Unless noted, the limit is not given here; nearly all actives have AC50 up to about 26 µM.

One may read the AC50 as the concentration at which the activity in the assay is half-maximal. As for `Cc1ccc(S(=O)(=O)Nc2cc(Cl)ccc2C(=O)Nc2nc(-c3ccccc3)cs2)cc1`, the AC50 is 7.42 µM (active) in experiment [1]; 10.5 µM (active) in [2]; 16.6 µM (active) in [3]; 8.33 µM (active) in experiment [4]; 5.26 µM (active) in experiment [5]; 1.05 µM (active) in experiment [6].
`COc1cc2ncnc(Nc3cccc(Br)c3)c2cc1OC`: the AC50 is 2.09 µM (active) in [1], 14.8 µM (active) in experiment [7], 16.6 µM (active) in experiment [4] and 20.9 µM (active) in [6]. Further, the compound was classed as inactive in experiment [2]. This compound returned an SSMD in [8] of 2.47. The compound further gave a cell count in experiment [8] of 7590. Besides, the plate-normalised HSF1 focus index in experiment [8] is 1.15 (inactive).
Consider `C/C=C/C[C@@H](C)C(=O)[C@H]1C(=O)N[C@@H](C(C)C)C(=O)N(C)CC(=O)N(C)[C@@H](CC(C)C)C(=O)N[C@@H](C(C)C)C(=O)N(C)[C@@H](CC(C)C)C(=O)N[C@@H](C)C(=O)N[C@H](C)C(=O)N(C)[C@@H](CC(C)C)C(=O)N(C)[C@@H](CC(C)C)C(=O)N(C)[C@@H](C(C)C)C(=O)N1C`, for which the values for the AC50 in [1], in [2] and in [4] were 8.11 µM (active), 18.7 µM (active) and 5.74 µM (active), respectively.
With `C/C=C/C/C=C/CCC(=O)[C@H]1O[C@H]1C(N)=O`, the AC50 is 20.9 µM (active) in [1], 20.9 µM (active) in experiment [7] and 23.5 µM (active) in experiment [6]. In addition, the compound was classed as inactive in [2] and in experiment [5]. Also, the fold change in experiment [9] (setting [12]) is 0.809 (inactive) and 1.05 (inactive); in experiment [9] (setting [13]) it was 2.34 and 1.07. Also, the cell count in experiment [9] (setting [14]) was 532 and 6420; in [9] (setting [15]) it was 658 and 6130.
On to `CC1(C)CCC(CN2CCN(c3ccc(C(=O)NS(=O)(=O)c4ccc(NCC5CCOCC5)c([N+](=O)[O-])c4)c(Oc4cnc5[nH]ccc5c4)c3)CC2)=C(c2ccc(Cl)cc2)C1`, for which the AC50 in experiment [1] is 18.6 µM (active); in [3], 10.5 µM (active); in experiment [4] it was 0.417 µM (active); in experiment [5], 7.43 µM (active); in [6], 13.2 µM (active). In addition, the compound was called inactive in [2] and in experiment [10]. The values for the fold change in experiment [9] (setting [12]) and in experiment [9] (setting [13]) were 1.1 (inactive) and 0.349, respectively. The cell count came out at 5370 in [9] (setting [14]) and 4860 in [9] (setting [15]). In addition, the z-score was -0.355 (inactive) in experiment [11] (setting [16]) and 0.0474 in experiment [11] (setting [17]).
In the case of `O=C(O)Cn1nnc(-c2cc(N3CCC(Oc4cc(F)ccc4Br)CC3)no2)n1`, the result in experiment [1], in [2], in experiment [3], in experiment [7], in experiment [5] and in [6] was inactive. Besides, the outcome in [10] was inactive. Moreover, the fold change is 0.885 (inactive) in experiment [9] (setting [12]) and 0.826 in experiment [9] (setting [13]). Also, the cell count in experiment [9] (setting [14]) was 6300; in [9] (setting [15]) it was 7120. For the same compound, the z-score is -0.382 (inactive) in experiment [11] (setting [16]) and 0.855 in [11] (setting [17]).
Consider `Cn1c(Nc2ccc(C(F)(F)F)cc2)nc2cc(Oc3ccnc(-c4ncc(C(F)(F)F)[nH]4)c3)ccc21`, for which the AC50 in experiment [1] is 5.25 µM (active); in experiment [2], 16.6 µM (active); in experiment [3], 0.132 µM (active); in [4], 0.372 µM (active); in [5], 3.32 µM (active); in [6], 2.63 µM (active). Further, the results for the fold change in experiment [9] (setting [12]) and in experiment [9] (setting [13]) were 0.96 (inactive) and 0.95, respectively. Also, the values for the cell count in [9] (setting [14]) and in experiment [9] (setting [15]) were 2230 and 2330, respectively. The z-score is 0.723 (inactive) in experiment [11] (setting [16]) and 0.357 in [11] (setting [17]).
Regarding `C[C@]12CC[C@@H]3c4ccc(O)cc4CC[C@H]3[C@@H]1[C@@H](O)[C@@H](O)[C@@H]2O`, the result in experiment [1], in experiment [2], in experiment [3], in experiment [5], in [6] and in experiment [10] was inactive.
